The text below walks through data of the supplement of paper PMC6555819.

This assay concerns VDR:RXRa (NR concentration 270 nM, RXRa partner concentration 90 nM). As to the kind of experiment: PBM binding z-score (relative to random genomic background probes); higher = stronger binding; sequences stand for … in GC…GCGATTGACAGCGTAGAATGAAGG
On the procedure: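 Protein-binding microarray (Agilent 4x180K custom design, double-stranded 60-nt probes: 5' GC cap, 34-nt variable region, 24-nt constant primer region; full probe sequence given). Purified or IVT nuclear receptor:RXRα heterodimers (3:1 NR:RXRα, mostly 270:90 nM) or homodimers were incubated for 1 h in PBS with 2% milk and no ligand, then detected with Alexa488 antibodies. Fluorescence from o1-orientation probes (~5 replicates averaged) was converted to z-scores against 500 random hg19 background probes. Variable regions are seed direct-repeat (DR0–DR5) sites, all their single-nucleotide variants and half-site ablations.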
In turn, TAGCCTAGGTCATTCAGGGGCCATTATAGAAAGC displayed a PBM binding z-score of 4.23.

TGAATGAGGTTAAAGATCAGCGAACGTGGCGTCG came in with a PBM binding z-score of 1.75.

In turn, TTACCAAGGTGAGCGGAGGTCGTTGATCCAACTC registered a PBM binding z-score of 3.36.

Sequence AATACAGGGTCATCGTAGGCCAGAATACGCACAG displayed a PBM binding z-score of 5.15.

With AGTCGAAGTTCATCTAGGTAACGTAAGATATGCT, the PBM binding z-score stood at 3.51.

With TCAGACAGGGGAAGGTAACTCAGGTACGCAGTCG, the PBM binding z-score is 0.795.

Regarding CGTCCAAGGTCAGCATGTCAGTGAAAGCGACGTG, the PBM binding z-score came out at 2.49.

In the case of GCTAGTTGGTCAGGAAAAGGTCACACACCGGTCG, the PBM binding z-score amounted to 3.66.

In turn, CAAACTAGGTCAAGAGGTGAAAGTCCGCTTCCCG came in with a PBM binding z-score of 2.93.

Turning to CGTCCAAGGTCATAGGAGGTCAGTGGAGACAGAT, the PBM binding z-score was found to be 6.87.

In the case of CCGACTGGGGCATAAGGTTACCACAAGCCAGCCC, the PBM binding z-score came to 0.105.

On to CGTCCAAGTTCAAAGGTCAGTGAAGAGATGACGG, for which the PBM binding z-score came to 6.37.

TGTCAAAGTTCAAAGGTAACGCAAGTATCCACAC gave a PBM binding z-score of 5.17.

As for ATCTCTAGGTAACAAGTTCATTGAAAGAGAGGAC, the PBM binding z-score is 3.84.

In the case of TCGAGAAGGTTAGTCGGGGCATTCAGCCAACATA, the PBM binding z-score was 3.71.

Sequence CGTCCAAGGTCAAATGTCAGTGAAGAGATGACGG returned a PBM binding z-score of 4.67.

In turn, ACAGACAGGTGATGAAGGAAACTCAGGCTATCAT registered a PBM binding z-score of -0.266.

As for AGAATGAGGTTAAGGTCAGGGAAACAGAATACAT, the PBM binding z-score was determined as 3.82.

For CCTACTGGGCCATCCGGTCATTGATATCAACGTT, the PBM binding z-score worked out at 0.0642.

TCAGACGGGTGAAGGTAACTCAGGTACGCAGTCG: the PBM binding z-score stood at 0.218.

CAAACTAGGTCAAGGTGAAAGTCGGTTTGTGCCA: the PBM binding z-score came out at 2.1.

As to GCAGACAGGAGAAACGCAGGTAACTCAGGGTGGC, the PBM binding z-score is -0.548.

With CGTCCAAGGTCAGCAGCTCAGTGAAAGCGACGTG, the PBM binding z-score is 2.09.

In turn, TCTAGTTGTTCAAAGGTCACACACTCGAAATGCG displayed a PBM binding z-score of 4.95.

As for ATTATTAGTTGACTTAGGGCAACCGATACGACGC, the PBM binding z-score worked out at 0.926.

CCTGCTAGGTCATGCTCAGCTAATCTACAGTATG displayed a PBM binding z-score of 1.33.

The sequence TCTATTAATTGAAGGGCAACCGACGAGTCCGTTT showed a PBM binding z-score of 1.05.

CCAGACAGGTGCAAGGTAACTCAGTCTGGTACGC came in with a PBM binding z-score of -0.136.

CGTCAAAGTTCAACTAAGGTAAAGTAAAGCACGC gave a PBM binding z-score of 4.64.

With GCTCGGAGGACAAGGTTAGAGCTTTGTCCGTAGA, the PBM binding z-score is -0.341.

In the case of CCTACTGGGCCAAAGGTCATCGATTCCAATGCTC, the PBM binding z-score is 4.53.

In turn, CGTCCAAGGTCATAGGAGGTCTGTGAAGACAGAT came in with a PBM binding z-score of 4.72.

In the case of CGAACTAGGTCATTGACAGGACATTGAATAGTAA, the PBM binding z-score came out at 3.1.

Take TCATATAGGTATAAGGTGAAAGTCGGTGTGGTAA: the PBM binding z-score was found to be 1.06.

For AGAATGAGGTTATTAAGACCAGGGAATTGCGGTC, the PBM binding z-score was 1.69.

In the case of TCTAGTTGGTCTCGGAGGTCACACACGACGGGTA, the PBM binding z-score was 3.75.

Sequence CAGCCTAGGTCAGGACCAGTATAGGAGGAACGTT registered a PBM binding z-score of 0.522.

Take CAAACTAGGTCTCCGGAAGGTCAAAGTCCGCATG: the PBM binding z-score came out at 3.06.

For CCTAGTTGATCAGGAGGTCACACACCGGATATGA, the PBM binding z-score was found to be 4.08.

Turning to TGAATGAGGTTATCAGATCAGGGAACGTTGCAAA, the PBM binding z-score worked out at 1.04.
